Source: PubChem BioAssay
FUS yeast rescue: FUS proteinopathy suppression in yeast | S. cerevisiae FUS-expressing, growth rescue, OD600, 24 h | actives 0.24% (n = 390,000) | Potency, µM (doses to about 76.6 µM), usual class: activators | AID 1347120;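 further: plate controls were DMSO vehicle for no effect and reference control for full effect; nearly all actives have a fitted effect of over 55% in size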
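Steps: raffinose overnight preculture; dilution to OD 0.005 in 2% galactose minimal medium; compound addition (concentration series); 24hr at 30C, 99% humidity; absorbance read at 600 nm.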
TDP-43 yeast inh: inhibitors of TDP-43 toxicity in yeast; TDP-43 expressing yeast growth rescue, BacTiter-Glo, 24 h; Potency, µM (titrated, usually from 46.1 µM), inactives show top-dose growth rescue (activation), most hits filed as activators; actives 1.8% (n = 410,000); AID 652104; further: % of control where 0% means no effect; nearly all actives have a fitted effect of over 50% in size
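Luminescence from BacTiter-Glo reports growth of TDP-43-expressing yeast after 24 hr at 30 deg C with compound. Cells were raffinose-pregrown to mid-log, then seeded in galactose medium at OD600=0.02.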
MmCpn inh: M. maripaludis TRiC chaperonin inhibition; purified Mm-Cpn ATPase, ADP Transcreener TR-FRET; Potency, µM (series often up to 76.9 µM), for the others: at the top dose activity, negative = inhibition, most hits filed as inhibitors; actives 0.031% (n = 330,000); AID 504842; further: on the % scale 0 is the no-effect control and ±100 the full control effect; nearly all actives have a fitted effect of over 80% in size
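ATPase read-out: TR-FRET ADP immunoassay (anti-ADP Eu cryptate vs ADP-d2), ex 320 nm, em 590/665 nm; signal drops as ADP forms. Enzyme 25 nM, ATP 10 uM, 30 min at 37°C after 10 min compound preincubation.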
aSyn yeast inh: alpha-synuclein toxicity inhibition in yeast; actives 0.14% (n = 370,000); Yeast expressing alpha-synuclein, growth rescue, BacTiter-Glo, 24 h; Potency, µM (doses to about 46.1 µM), for inactives: at the highest dose growth rescue (activation), actives largely listed as activators; further: % of control where 0% means no effect; nearly all actives have a fitted effect of over 65% in size
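Galactose-induced alpha-syn yeast (OD600=0.02, raffinose-pregrown) + pinned cpd, 24 hr, 30 deg C; growth by BacTiter-Glo luminescence. Growth restoration scores as activation.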
ClpP mod: qHTS Assay for Activators of ClpP; actives 1.9% (n = 340,000); purified B. subtilis ClpP, FRET peptide cleavage, 20 min; Potency, µM (top dose mostly 57.5 µM), without a hit: at the top dose activity change, negative = active; active means well fitted falling curve with a large enough effect; inconclusive means small, poorly fitted or top-dose-only effect; inactive means no such curve, though single readings can be large or run the other way; further: the source files actives as falling curves though it sought activators and does not explain the sign; nearly all actives have a fitted effect of over 65% in size
Target sequence (P80244 whole entry, looked up): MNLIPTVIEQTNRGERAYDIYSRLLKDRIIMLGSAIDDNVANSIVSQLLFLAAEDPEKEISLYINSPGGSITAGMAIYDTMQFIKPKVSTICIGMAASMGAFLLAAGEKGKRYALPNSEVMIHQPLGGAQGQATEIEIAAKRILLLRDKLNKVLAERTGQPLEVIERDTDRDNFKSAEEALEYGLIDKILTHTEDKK
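FRET quenching reversal measured ClpP activation: 10 microg/mL B. subtilis ClpP at pH 8 with the FRET-FV decapeptide, read at 430 nm after 320 nm excitation. The 20-min minus 0-min signal was scaled between DMSO/no-enzyme wells and ADEP (5.8 microM final).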
Abeta yeast res: A-beta toxicity reversal in yeast; yeast expressing A-beta42, growth rescue, OD600, 48 h; response scale: 0% DMSO, 100% iron-clioquinol control; Potency, µM (doses to about 46.1 µM), most hits filed as activators; actives 0.063% (n = 410,000); AID 1347071; further: nearly all actives have a fitted effect of over 55% in size
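Yeast A-beta toxicity model in growth medium with pinned compounds, 48 h at 30 C; growth read as absorbance at 600 nm. Normalized to FeCl3/clioquinol equimolar mix (positive) and DMSO (negative).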
Starred values were filed as active, the others as inactive. A selection: hits, their analogues and other compounds. The true share with any hit is near 3.6%. Unless noted, the call rests on the fitted dose curve; in most records, active means well fitted curve in the direction sought with a large enough effect; inconclusive means small, poorly fitted or top-dose-only effect, or another doubt; inactive means no such curve, though single readings can be large; an effect the other way counts as inactive or inconclusive. Potency means the concentration at half of the fitted maximal effect.

What do the screens show for `COc1ccc(N2CCN(C(=O)Cn3c(-c4cccs4)cc4ccccc43)CC2)cc1`?
FUS yeast rescue: inactive; TDP-43 yeast inh: 3%; ClpP mod: 32µM*; Abeta yeast res: inactive

How did Cc1csc(NC(=O)c2ccc(COc3cccc(F)c3)o2)n1 do in these assays?
FUS yeast rescue: inactive

How did O=S1(=O)NC2CCCCCN2c2ccc(F)cc21 (stereo not drawn) do in these assays?
FUS yeast rescue: inactive; TDP-43 yeast inh: 14%; MmCpn inh: -6%; aSyn yeast inh: 8%; ClpP mod: 28µM*; Abeta yeast res: inactive

Results for COc1cc2c(cc1NC(=S)Nc1cccc(C(F)(F)F)c1)oc1ccccc12 ?
FUS yeast rescue: inactive; TDP-43 yeast inh: 12%; MmCpn inh: -6%; aSyn yeast inh: -24%; ClpP mod: 32µM*; Abeta yeast res: inactive

Results for COc1ccc(Cl)cc1-c1cc(C(=O)NCc2ccco2)[nH]n1 ?
FUS yeast rescue: inactive; TDP-43 yeast inh: inconclusive; aSyn yeast inh: 13%; ClpP mod: -3%; Abeta yeast res: inactive

What do the screens show for `CCOc1ccc(S(=O)(=O)NCCc2csc(-c3ccc(Cl)cc3)n2)cc1`?
FUS yeast rescue: inconclusive; TDP-43 yeast inh: 22µM*; ClpP mod: -9%; Abeta yeast res: inactive

Results for Nc1cc2nsnc2cc1Br ?
TDP-43 yeast inh: 13µM*; MmCpn inh: inconclusive; aSyn yeast inh: 5%; ClpP mod: -1%; Abeta yeast res: inactive

How did COC(=O)c1oc2ccccc2c1N do in these assays?
FUS yeast rescue: inactive; TDP-43 yeast inh: -4%; MmCpn inh: -2%; aSyn yeast inh: 0%; ClpP mod: 25µM*; Abeta yeast res: inactive

Results for CC(=O)NC(c1ccco1)c1cc(Br)c2cccnc2c1O (stereo not drawn) ?
MmCpn inh: 1%

Results for c1ccc(-c2noc(-c3cccc4ccccc34)n2)nc1 ?
FUS yeast rescue: inactive; TDP-43 yeast inh: 10%; MmCpn inh: 1%; aSyn yeast inh: -1%; ClpP mod: 40µM*; Abeta yeast res: inactive

How did Fc1ccccc1-c1ccc(-c2nc3ccc(Cl)cn3c2Nc2ccc(Cl)cc2)o1 do in these assays?
aSyn yeast inh: -45%; ClpP mod: -11%

How did O=C1CC(c2nc3ccccc3n2Cc2c(F)cccc2Cl)CN1c1cccc(C(F)(F)F)c1 (stereo not drawn) do in these assays?
FUS yeast rescue: inactive; TDP-43 yeast inh: 25µM*; ClpP mod: -1%; Abeta yeast res: inactive

What do the screens show for `COc1ccccc1/C=C/c1nc(C#N)c(N2CCN(C)CC2)o1`?
FUS yeast rescue: inactive; TDP-43 yeast inh: 3%; ClpP mod: 4%; Abeta yeast res: inactive

Results for O=C(NC1CCCCC1)N(CCO)Cc1cc2cc3c(cc2[nH]c1=O)OCCO3 ?
FUS yeast rescue: inactive; TDP-43 yeast inh: 2%; MmCpn inh: 3%; ClpP mod: inconclusive; Abeta yeast res: inactive

How did CCOC(=O)CNC(=S)N(Cc1ccccc1F)C1CCCCC1 do in these assays?
FUS yeast rescue: inactive; TDP-43 yeast inh: inconclusive; MmCpn inh: -2%; aSyn yeast inh: -1%; ClpP mod: -25%; Abeta yeast res: 7.1µM*

Results for O=c1c(-c2cc(-c3ccc(F)cc3)nc3c2COc2ccc(Cl)cc2-3)coc2ccc(F)cc12 ?
FUS yeast rescue: inactive; TDP-43 yeast inh: 7%; ClpP mod: 1%; Abeta yeast res: inactive

Results for COc1ccc(/C=C(\C)C(=O)NO)cc1 ?
aSyn yeast inh: inconclusive; ClpP mod: 0%

How did CCCn1c(C(=O)OC)cc2c1ccn2-c1ccc(F)cc1 do in these assays?
FUS yeast rescue: inactive; TDP-43 yeast inh: 8%; MmCpn inh: 1%; aSyn yeast inh: 1%; ClpP mod: 28µM*; Abeta yeast res: inconclusive

How did CCOC(=O)CSc1nc(-c2ccc(OC)cc2)cc(C(F)(F)F)c1C#N do in these assays?
FUS yeast rescue: inactive; TDP-43 yeast inh: 2%; ClpP mod: 4%; Abeta yeast res: inactive

Results for Cc1cc(C)n(CC(=O)Nc2cc(F)ccc2F)c(=O)c1C#N ?
FUS yeast rescue: inactive; TDP-43 yeast inh: -5%; aSyn yeast inh: 2%; ClpP mod: inconclusive; Abeta yeast res: inactive

Results for O=C(c1ccncc1)N1CC[C@H]2[C@H](CCCN2Cc2cc(F)cc(F)c2)C1 ?
FUS yeast rescue: inactive

How did CCCOc1ccc(F)cc1-c1cc(C(=O)NCc2ccccc2OC)[nH]n1 do in these assays?
FUS yeast rescue: inactive; TDP-43 yeast inh: 35µM*; aSyn yeast inh: 19%; ClpP mod: inconclusive; Abeta yeast res: inactive

Results for CC(=O)c1ccc(N2CCN(S(=O)(=O)c3ccc(-c4cc(C(F)(F)F)on4)s3)CC2)cc1 ?
FUS yeast rescue: inactive; TDP-43 yeast inh: 4%; ClpP mod: 1%; Abeta yeast res: inactive

Results for Cc1ccc(C)c(N2CCN(C(=O)c3ccc(N4CCCC4=O)cc3)CC2)c1 ?
FUS yeast rescue: inactive; TDP-43 yeast inh: 20µM*; MmCpn inh: 1%; aSyn yeast inh: 2%; ClpP mod: 1%; Abeta yeast res: inactive

Results for Cc1nc(Nc2ccncc2)c2oc3ccccc3c2n1 ?
FUS yeast rescue: inactive; TDP-43 yeast inh: -23%; MmCpn inh: -3%; aSyn yeast inh: 0%; ClpP mod: 14µM*; Abeta yeast res: inactive

Results for O=C(OCc1ccccc1)c1cccc(-c2nnc(-c3ccccc3)o2)c1 ?
FUS yeast rescue: inactive; TDP-43 yeast inh: -11%; MmCpn inh: 1%; aSyn yeast inh: 5%; ClpP mod: 35µM*; Abeta yeast res: inactive

What do the screens show for `CC1(C(=O)Nc2cccc(C(F)(F)F)c2)Cc2ccccc2C(=O)O1` (stereo not drawn)?
FUS yeast rescue: inactive; TDP-43 yeast inh: 35µM*; ClpP mod: 0%; Abeta yeast res: inactive

What do the screens show for `N#C/C(=C(/O)CSc1ccccn1)c1nc2ccccc2s1`?
FUS yeast rescue: inactive; TDP-43 yeast inh: -2%; MmCpn inh: 0%; aSyn yeast inh: 0%; ClpP mod: 0%; Abeta yeast res: inactive
